Consider 40 compounds from ChEMBL document CHEMBL3988442, “University of Dundee, Small-Polar-MMV Screening Library” (2021).

Molecules are shown by their SMILES.

One test addresses T1, Aspartate--tRNA(Asp/Asn) ligase (Mycobacterium tuberculosis (strain ATCC 25618 / H37Rv)) (UniProt P9WFW3).
T1 sequence (whole entry): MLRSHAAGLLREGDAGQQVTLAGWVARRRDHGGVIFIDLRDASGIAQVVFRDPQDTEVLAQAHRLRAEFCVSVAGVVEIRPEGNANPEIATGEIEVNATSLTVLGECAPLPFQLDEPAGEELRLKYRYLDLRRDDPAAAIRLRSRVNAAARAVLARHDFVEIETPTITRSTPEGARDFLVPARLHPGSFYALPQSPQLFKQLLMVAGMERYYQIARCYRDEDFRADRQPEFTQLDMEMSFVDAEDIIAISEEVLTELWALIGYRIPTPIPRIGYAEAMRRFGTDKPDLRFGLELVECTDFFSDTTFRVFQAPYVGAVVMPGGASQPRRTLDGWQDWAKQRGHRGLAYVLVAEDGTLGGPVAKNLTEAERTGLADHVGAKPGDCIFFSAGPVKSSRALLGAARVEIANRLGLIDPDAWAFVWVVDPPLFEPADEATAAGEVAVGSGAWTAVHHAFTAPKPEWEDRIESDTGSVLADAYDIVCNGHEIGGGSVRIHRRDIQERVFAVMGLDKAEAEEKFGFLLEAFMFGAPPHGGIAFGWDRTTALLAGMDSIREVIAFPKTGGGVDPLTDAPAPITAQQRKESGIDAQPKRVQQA
The test can be described thus: Assay for Asp RNA synthetase-1 from Mycobacterium tuberculosis. Type of test: functional. On the set-up: scale not given: direction of the effect not stated beside the values. To be noted: 30 µM.
In the case of `O=c1ccc2c(n1CCN1CCCC1)CCN(Cc1ccoc1)CC2`, the Percent Effect was -2.69%.
For `Cc1noc(C)c1CN(C)C(=O)NC1CCN(C2CC2)CC1`, the Percent Effect is -2.46%.
For `O=C(NC1CCC1)[C@@H]1C[C@@H]2CCN(Cc3cccs3)C[C@@H]2O1`, the Percent Effect is -2.46%.
Consider `CC(C)Oc1ncnc2c1CCN(Cc1cccs1)CC2`, for which the Percent Effect came to 1.14%.
Take `O=C1CC[C@H]2[C@H](CCN2C(=O)C2CCOCC2)N1Cc1ccncc1`: the Percent Effect is -6.47%.
On the same count and under the same terms, the value for `CS(=O)(=O)NCC1CCCCN1C(=O)Nc1cccnc1N1CCCC1` (stereo not given) was -2.73%; that for `CC(c1cccnc1)N(C)Cc1csc(-c2ccccn2)n1` (stereo not given) was -4.49%.
Still for that read-out and setting: the result for `Cc1ccc(Cl)cc1N1CCC(CNC(=O)CCn2ccnn2)C1` (stereo not given) reads 2.9%; that for `O=C(N1CCCC1)N1CCO[C@H]2[C@@H](Oc3ccccn3)CC[C@@H]21`, -4.07%; that for `O=C(c1cccnc1)N1CCCC2(CCN(c3ccsc3)C2=O)C1` (stereo not given), 7.21%.
Take `Cc1nc(CN2CCCC(NCCc3ccccc3Cl)C2)no1` (stereo not given): the Percent Effect is -1.91%.
As for `CN(Cc1ccc(F)cc1)[C@@H]1CN(C(=O)c2cccs2)C[C@H]1O`, the Percent Effect came to 4.22%.
With `CCC(=O)N1CCC2(CC1)COc1ccccc1S(=O)(=O)N(C)C2`, the Percent Effect is -1.57%.
On the same count and under the same terms, the result for `CCOCC1CN(C)Cc2cnn(CC3CCCC3)c21` (stereo not given) reads -2.58%.
In the case of `Cc1cccc(CN2CC3(CCNCC3)OCC2=O)n1`, the Percent Effect is 5.56%.
`CCN1CCN(S(=O)(=O)c2cc(C)c(Cl)cc2Cl)CC1`: the Percent Effect was -2.59%.
On to `CC(C)CNC(=O)c1ccc2nnc(C3CCN(S(C)(=O)=O)C3)n2c1` (stereo not given), for which the Percent Effect was determined as 3.22%.
Consider `Cn1cc(C(=O)CC2CCCN2C(=O)c2n[nH]c3ccccc23)cn1` (stereo not given), for which the Percent Effect is -3.71%.
Regarding `CNS(=O)(=O)c1cccc(C(C)NCc2ccccc2)c1` (stereo not given), the Percent Effect was -1.42%.
For the compound `OC(CNCCn1cccn1)c1ccc(F)c(F)c1` (stereo not given), the Percent Effect was -2.25%.
As for `Cc1nc(C)n(C2CCCN(C(=O)c3ccc(F)cc3F)C2)n1` (stereo not given), the Percent Effect was -6.88%.
As for `Cc1ccc(NC(=O)N2CCOC(C)C2)cc1Cl` (stereo not given), the Percent Effect was found to be 0.866%.
For `O=C(O)c1cc(S(=O)(=O)Nc2cc(F)ccc2F)cc2c1OCCO2`, the Percent Effect was -2.5%.
Regarding `CC(=O)N1CCC(c2ccnc(Nc3cnccn3)n2)C1` (stereo not given), the Percent Effect came to 1.13%.
Regarding `CCc1nnc2n1CCN(C(=O)C(C)COCc1ccccc1)C2` (stereo not given), the Percent Effect was 0.562%.
Consider `Cc1oc(-c2ccco2)nc1CC(=O)N1CCC(C(O)C(F)(F)F)CC1` (stereo not given), for which the Percent Effect was -5.79%.
Regarding `Cc1cc(CN(C)C(=O)NCC(C)N2CCc3ccccc32)no1` (stereo not given), the Percent Effect was -1.27%.
Same read-out and setting: the result for `Cc1cc(C)cc(OCCC(=O)N2CCCC(n3cncn3)C2)c1` (stereo not given) reads -4.66%.
Same read-out and setting: the result for `COc1cc(CCC(=O)NCC2CCCN2C)ccc1OCC(F)(F)F` (stereo not given) reads 1.43%.
With `COCCN(Cc1ccc(F)cc1Cl)C(=O)c1ccc(=O)[nH]n1`, the Percent Effect is -1.92%.
On the same count and under the same terms, the value for `O=C1CC2(CCCCN2C(=O)c2ccsc2)CN1CC1CC1` (stereo not given) was -2.94%; that for `COc1ccccc1C(=O)N1Cc2cc(C)ccc2OCC1CN(C)C` (stereo not given) was 1.89%.
As for `CCn1cc(S(=O)(=O)N(C)Cc2c(Br)cnn2CC)c(C)n1`, the Percent Effect amounted to 3.54%.
Regarding `Cn1ccnc1COc1ccc(CN2CCN(CCO)CC2)cc1`, the Percent Effect was -5.49%.
On the same count and under the same terms, the value for `COCCC1COC2(CCN(C(=O)c3ccco3)CC2)C1` (stereo not given) was -0.368%.
Turning to `O=C1CCC(C(=O)NCc2nncn2-c2ccccc2)CN1` (stereo not given), the Percent Effect was 3.33%.
For `Cc1ccc(-c2nc(CN3CCN(S(=O)(=O)N(C)C)CC3)cs2)o1`, the Percent Effect is 2.34%.
Still for that read-out and setting: the value for `O=C(NCCN1CCC(c2cccs2)CC1)Nc1cccs1` was -7.93%; that for `Cc1ccsc1CNc1cc(N2CCCC2CO)ncn1` (stereo not given) was 3.04%; that for `O=C(NCCn1ccnc1)N1CCN(c2nccs2)CC1` was 2.45%.

A further test deals with Shiga toxin 2 (Escherichia coli O157:H7) (UniProt P09385+P09386). The test can be described thus: E. coli 0.157:H7 Shiga Toxin SOP - stx2 screening assay. It is filed as functional. On the set-up: scale not given: direction of the effect not stated beside the values. The note with it: 30 µM.
Regarding `O=c1ccc2c(n1CCN1CCCC1)CCN(Cc1ccoc1)CC2`, the Percent Effect was -1.66%.
In the case of `Cc1noc(C)c1CN(C)C(=O)NC1CCN(C2CC2)CC1`, the Percent Effect was -7.45%.
Consider `O=C(NC1CCC1)[C@@H]1C[C@@H]2CCN(Cc3cccs3)C[C@@H]2O1`, for which the Percent Effect was -16.7%.
Consider `CC(C)Oc1ncnc2c1CCN(Cc1cccs1)CC2`, for which the Percent Effect worked out at 17.6%.
In the case of `O=C1CC[C@H]2[C@H](CCN2C(=O)C2CCOCC2)N1Cc1ccncc1`, the Percent Effect was -35.2%.
Turning to `CS(=O)(=O)NCC1CCCCN1C(=O)Nc1cccnc1N1CCCC1` (stereo not given), the Percent Effect was 4.39%.
Regarding `CC(c1cccnc1)N(C)Cc1csc(-c2ccccn2)n1` (stereo not given), the Percent Effect was -14.1%.
As for `Cc1ccc(Cl)cc1N1CCC(CNC(=O)CCn2ccnn2)C1` (stereo not given), the Percent Effect is -49.4%.
With `O=C(N1CCCC1)N1CCO[C@H]2[C@@H](Oc3ccccn3)CC[C@@H]21`, the Percent Effect was -9.25%.
On the same count and under the same terms, the value for `O=C(c1cccnc1)N1CCCC2(CCN(c3ccsc3)C2=O)C1` (stereo not given) was -14.1%; that for `Cc1nc(CN2CCCC(NCCc3ccccc3Cl)C2)no1` (stereo not given) was 10.1%.
Regarding `CN(Cc1ccc(F)cc1)[C@@H]1CN(C(=O)c2cccs2)C[C@H]1O`, the Percent Effect is -17.2%.
Turning to `CCC(=O)N1CCC2(CC1)COc1ccccc1S(=O)(=O)N(C)C2`, the Percent Effect amounted to 6.18%.
On to `CCOCC1CN(C)Cc2cnn(CC3CCCC3)c21` (stereo not given), for which the Percent Effect is -8.48%.
On the same count and under the same terms, the value for `Cc1cccc(CN2CC3(CCNCC3)OCC2=O)n1` was 5.99%; that for `CCN1CCN(S(=O)(=O)c2cc(C)c(Cl)cc2Cl)CC1` was -47.6%.
With `CC(C)CNC(=O)c1ccc2nnc(C3CCN(S(C)(=O)=O)C3)n2c1` (stereo not given), the Percent Effect is 3.22%.
As for `Cn1cc(C(=O)CC2CCCN2C(=O)c2n[nH]c3ccccc23)cn1` (stereo not given), the Percent Effect amounted to 0.49%.
As for `CNS(=O)(=O)c1cccc(C(C)NCc2ccccc2)c1` (stereo not given), the Percent Effect is -14.4%.
On the same count and under the same terms, the value for `OC(CNCCn1cccn1)c1ccc(F)c(F)c1` (stereo not given) was -25.7%.
On to `Cc1nc(C)n(C2CCCN(C(=O)c3ccc(F)cc3F)C2)n1` (stereo not given), for which the Percent Effect is 1.49%.
Same read-out and setting: the value for `Cc1ccc(NC(=O)N2CCOC(C)C2)cc1Cl` (stereo not given) was 1.77%; that for `O=C(O)c1cc(S(=O)(=O)Nc2cc(F)ccc2F)cc2c1OCCO2` was 31.1%.
Regarding `CC(=O)N1CCC(c2ccnc(Nc3cnccn3)n2)C1` (stereo not given), the Percent Effect was -14.2%.
`CCc1nnc2n1CCN(C(=O)C(C)COCc1ccccc1)C2` (stereo not given): the Percent Effect is 31.4%.
Regarding `Cc1oc(-c2ccco2)nc1CC(=O)N1CCC(C(O)C(F)(F)F)CC1` (stereo not given), the Percent Effect was determined as 4.07%.
In the case of `Cc1cc(CN(C)C(=O)NCC(C)N2CCc3ccccc32)no1` (stereo not given), the Percent Effect was -6.14%.
With `Cc1cc(C)cc(OCCC(=O)N2CCCC(n3cncn3)C2)c1` (stereo not given), the Percent Effect is 5.55%.
As to `COc1cc(CCC(=O)NCC2CCCN2C)ccc1OCC(F)(F)F` (stereo not given), the Percent Effect was determined as 22.2%.
`COCCN(Cc1ccc(F)cc1Cl)C(=O)c1ccc(=O)[nH]n1`: the Percent Effect came to 2.84%.
Take `O=C1CC2(CCCCN2C(=O)c2ccsc2)CN1CC1CC1` (stereo not given): the Percent Effect is -8.01%.
Consider `COc1ccccc1C(=O)N1Cc2cc(C)ccc2OCC1CN(C)C` (stereo not given), for which the Percent Effect was -7.43%.
Turning to `CCn1cc(S(=O)(=O)N(C)Cc2c(Br)cnn2CC)c(C)n1`, the Percent Effect is 13.9%.
For the compound `Cn1ccnc1COc1ccc(CN2CCN(CCO)CC2)cc1`, the Percent Effect is -50.7%.
Still for that read-out and setting: the result for `COCCC1COC2(CCN(C(=O)c3ccco3)CC2)C1` (stereo not given) reads -2.25%; that for `O=C1CCC(C(=O)NCc2nncn2-c2ccccc2)CN1` (stereo not given), 4.47%; that for `Cc1ccc(-c2nc(CN3CCN(S(=O)(=O)N(C)C)CC3)cs2)o1`, -12.2%.
Turning to `O=C(NCCN1CCC(c2cccs2)CC1)Nc1cccs1`, the Percent Effect was -125%.
Still for that read-out and setting: the result for `Cc1ccsc1CNc1cc(N2CCCC2CO)ncn1` (stereo not given) reads -22.2%; that for `O=C(NCCn1ccnc1)N1CCN(c2nccs2)CC1`, -47.2%.
